Screening data (PubChem)
CYP2C9 act – CYP2C9 (human) activation; recombinant CYP2C9, luciferin-H conversion, luminescence; hits give high values; factor 1 = untreated enzyme, 0 = blocked; AID 1024; P11712; activation factor at 5 µM; 96,000 tested, 1.4% active;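 active = activation factor of 2 or more for CYP2C9 at a 5 µM dose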;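 also: 0 = sulfaphenazole-blocked wells and 1 = vehicle-only wells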
PLAP activator – activators of human placental alkaline phosphatase; P05187; purified PLAP enzyme, luminescent substrate read-out; hits give high values; activation fold at 20 µM; 96,000 tested, 1.2% active; in the data active = activation fold above about 2
Target sequence (P05187 whole entry, looked up): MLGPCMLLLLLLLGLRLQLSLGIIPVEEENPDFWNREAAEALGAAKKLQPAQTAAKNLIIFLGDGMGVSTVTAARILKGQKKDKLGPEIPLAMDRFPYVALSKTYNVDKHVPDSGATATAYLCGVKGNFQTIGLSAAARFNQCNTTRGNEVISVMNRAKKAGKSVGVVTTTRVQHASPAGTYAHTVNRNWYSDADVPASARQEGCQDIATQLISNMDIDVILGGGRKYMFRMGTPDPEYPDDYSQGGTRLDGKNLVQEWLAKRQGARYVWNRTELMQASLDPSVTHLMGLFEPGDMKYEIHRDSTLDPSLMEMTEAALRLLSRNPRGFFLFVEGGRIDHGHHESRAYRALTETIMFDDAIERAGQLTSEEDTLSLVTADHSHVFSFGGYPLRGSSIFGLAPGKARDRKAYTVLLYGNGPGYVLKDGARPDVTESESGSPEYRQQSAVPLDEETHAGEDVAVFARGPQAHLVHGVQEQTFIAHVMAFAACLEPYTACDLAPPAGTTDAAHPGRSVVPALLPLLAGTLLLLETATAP
CYP2C19 act – increases human CYP2C19 enzyme activity; P33261; recombinant CYP2C19, luciferin-H EGE luminescence; hits give high values; 0 = fully inhibited enzyme, 1 = untreated enzyme; activation factor at 5 µM; 96,000 tested, under 10 active; AID 1025;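 active = activation factor of at least 2 at 5 µM in the primary screen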;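 also: 0 = wells with 2.5 mM tranylcypromine and 1 = vehicle-only wells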
CYP2C9 inhib – blocks human cytochrome P450 2C9. P11712. CYP2C9 Supersomes, luciferin-H conversion, luminescence. inhibition, % at 5 µM. 96,000 tested, 20% active. AID 777;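 active = blocking of liver enzyme CYP2C9 beyond about 50% at 5 µM, limit read from the data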
CYP2C19 inh – human CYP2C19 inhibition; inhibition, % at 5 µM; 96,000 tested, 21% active; AID 778; P33261; CYP2C19 Supersomes, luciferin-H EGE luminescence, 30 min;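 active = CYP2C19 inhibition above a set limit at 5 µM in the primary screen, cut at about 50% in these data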;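 also: plate controls were negative control wells for no effect and 2.5 mM tranylcypromine positive control for full effect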
Active calls of the source: *. Shown are actives, neighbours in structure and some others; about 31% of the full set was active somewhere.

Results for COc1ccc(OCC(=O)Nc2cccc(NC(=O)COc3ccc(OC)cc3)n2)cc1 ?
CYP2C9 act: 0.3; PLAP activator: 1; CYP2C19 act: 0.6; CYP2C9 inhib: 72*; CYP2C19 inh: 44

How did CC(=O)N(Cc1cc(=O)[nH]c2ccccc12)c1ccc(C)cc1 do in these assays?
CYP2C9 act: 0.4; PLAP activator: 1.2; CYP2C19 act: 0.5; CYP2C9 inhib: 64*; CYP2C19 inh: 51*

How did COc1cc(/C=C(/C#N)c2ccccc2)ccc1Oc1ccc([N+](=O)[O-])cn1 do in these assays?
CYP2C9 act: 0.4; PLAP activator: 1.1; CYP2C19 act: 0.7; CYP2C9 inhib: 59*; CYP2C19 inh: 32

What do the screens show for `CCC(C)n1cnc2c(c1=O)c1nc3ccccc3nc1n2-c1ccc2c(c1)OCCO2` (stereo not given)?
CYP2C9 act: 0.7; PLAP activator: 1.2; CYP2C19 act: 0.9; CYP2C9 inhib: 30; CYP2C19 inh: 10

Results for O=c1c2cc(N3CCOCC3)ccc2[nH]c(=S)n1CCCN1CCCCCC1 ?
CYP2C9 act: 0.6; PLAP activator: 1.7; CYP2C19 act: 0.9; CYP2C9 inhib: 38; CYP2C19 inh: 6

What do the screens show for `CCSc1nc(N)c2c3c(sc2n1)CCC3`?
CYP2C9 act: 0.7; PLAP activator: 1.1; CYP2C19 act: 0; CYP2C9 inhib: 31; CYP2C19 inh: 96*

Results for CCC(=O)Nc1nnc(Sc2ccc(N(C)C)cc2)s1 ?
CYP2C9 act: 1.4; PLAP activator: 1; CYP2C19 act: 0; CYP2C9 inhib: -38; CYP2C19 inh: 96*

Results for COc1ccc(OC)c(-n2c(SCC(C)=O)nnc2-c2cccc(S(=O)(=O)N(C)C)c2)c1 ?
CYP2C9 act: 0.8; PLAP activator: 1.5; CYP2C19 act: 0.9; CYP2C9 inhib: 17; CYP2C19 inh: 14

How did CCCCn1c(=NC(=O)c2cccnc2)c(C#N)cc2c(=O)n3cccc(C)c3nc21 do in these assays?
CYP2C9 act: 1; PLAP activator: 0.9; CYP2C19 act: 1; CYP2C9 inhib: -2; CYP2C19 inh: 1

Results for COc1ccc(NC(=O)c2cccc(N3C(=O)NC4CC3(C)Oc3ccccc34)c2)cc1 (stereo not given) ?
CYP2C9 act: 0.1; PLAP activator: 1.8; CYP2C19 act: 0.1; CYP2C9 inhib: 90*; CYP2C19 inh: 89*

Results for O=C(O)CSc1ncnc2c1oc1ccccc12 ?
CYP2C9 act: 0.9; PLAP activator: 1; CYP2C19 act: 1; CYP2C9 inhib: 6; CYP2C19 inh: 1

How did Cc1ccc(S(=O)(=O)N(CCO)Cc2cc3ccc(C)c(C)c3[nH]c2=O)cc1 do in these assays?
CYP2C9 act: 0.7; PLAP activator: 1.5; CYP2C19 act: 0.9; CYP2C9 inhib: 29; CYP2C19 inh: 6

What do the screens show for `CCOC(=O)C1C(=O)N(C(=O)c2cncc(Br)c2)CC1c1ccccc1` (stereo not given)?
CYP2C9 act: 0.9; PLAP activator: 1.1; CYP2C19 act: 0.2; CYP2C9 inhib: 9; CYP2C19 inh: 84*

What do the screens show for `CCNc1nc(Oc2ccc(C(=O)OCC)cc2)nc(SC)n1`?
CYP2C9 act: 0.5; PLAP activator: 1; CYP2C19 act: 0.7; CYP2C9 inhib: 49; CYP2C19 inh: 33

What do the screens show for `Cc1ccc(NCc2nnc(SCC(N)=O)n2CCc2ccccc2)cc1`?
CYP2C9 act: 1.1; PLAP activator: 1.2; CYP2C19 act: 1; CYP2C9 inhib: -14; CYP2C19 inh: 2

How did O=C(CN1CCSCC1)N1CCc2[nH]c3ccc(Br)cc3c2C1 do in these assays?
CYP2C9 act: 0.2; PLAP activator: 1.4; CYP2C19 act: 0.1; CYP2C9 inhib: 81*; CYP2C19 inh: 93*

What do the screens show for `CC(C)(C)c1cc2cccnc2n1Cc1cccc(Cl)c1`?
CYP2C9 act: 0.8; PLAP activator: 0.7; CYP2C19 act: 0.5; CYP2C9 inhib: 16; CYP2C19 inh: 48

How did CCC(CC)C(=O)Nc1c2c(nn1-c1ccc(OC)cc1)CS(=O)(=O)C2 do in these assays?
CYP2C9 act: 0.5; PLAP activator: 1.1; CYP2C19 act: 1; CYP2C9 inhib: 55*; CYP2C19 inh: 2
